Data as given in PubChem BioAssay (NCI).
Compounds without any hit were thinned out: in the full panel of roughly 79,000, 15% have a hit. The source made the active and inactive calls. No stated cut-off is given here; in the data, active means growth inhibition above about 70%; inactive means the rest. Where a SMILES comes first, the peptide text is derived from it. [ ]: non-standard residue; d: D form. Hpg = N[CH](C(=O)O)c1ccc(O)cc1

Columns and labels:
[1] = NCI Yeast Anticancer Drug Screen. Data for the rad50 strain (AID 155);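 further: 0% = growth of vehicle-only cultures of the same strain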; conditions: S. cerevisiae rad50 strain growth inhibition; at 50.0 µM; stronger effect = higher value
Procedure, shortened: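 Compounds were tested on a yeast strain with an engineered DNA damage repair alteration; the reported value is growth inhibition normalised to vehicle treatment.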

[2] = NCI Yeast Anticancer Drug Screen. Data for the mec2-1 strain (AID 157); conditions: S. cerevisiae mec2-1 strain, at 50.0 µM, stronger effect = higher value
Procedure, shortened: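 Each compound was tested on mec2-1 yeast, a strain altered in DNA damage repair or cell cycle control. Growth inhibition is reported relative to vehicle.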

[3] = NCI Yeast Anticancer Drug Screen. Data for the sgs1 mgt1 strain (AID 161);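 further: 0% = growth of cultures given vehicle only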; conditions: S. cerevisiae sgs1 mgt1 strain, at 50.0 µM, stronger effect = higher value
Procedure, shortened: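 Genetically altered yeast, compound exposure, growth inhibition relative to vehicle.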

[4] = NCI Yeast Anticancer Drug Screen. Data for the cln2 rad14 strain (AID 165);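 further: 0% = growth equal to vehicle treated cultures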; conditions: S. cerevisiae cln2 rad14 strain, at 50.0 µM, stronger effect = higher value
Procedure, shortened: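 Test compounds were added to cln2 rad14 yeast cultures; inhibition of growth was then determined by comparison with vehicle treatment.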

[5] = NCI Yeast Anticancer Drug Screen. Data for the bub3 strain (AID 167); conditions: S. cerevisiae bub3 mutant strain, at 50.0 µM, stronger effect = higher value
Procedure, shortened: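 Growth of a checkpoint-deficient yeast mutant is measured after compound exposure. Values represent inhibition relative to vehicle.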

[6] = NCI Yeast Anticancer Drug Screen. Data for the mlh1 rad18 strain (AID 175); conditions: S. cerevisiae mlh1 rad18 strain growth inhibition; at 50.0 µM; stronger effect = higher value
Procedure, shortened: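 Inhibition values reflect reduced growth of mutant yeast versus vehicle-treated controls following compound exposure; the mutations affect DNA damage repair.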

Measured: growth inhibition

BrCCCCOc1ccccc1
inactive: [1] 3.5% | [2] 2.65% | [3] -11.3% | [4] -4.25% | [5] -2.7% | [6] 2.7%

O=C(O)C1=NN(c2cc(Cl)c(S(=O)(=O)O)cc2Cl)C(=O)C1
inactive: [1] -33.2% | [2] -45.1% | [3] -14.1% | [4] 6.1% | [5] -5.85% | [6] -32.9%

CCc1cccc(CC)c1N1C(=O)C(=O)C(C(C)=O)C1=O (stereo unspecified)
inactive: [1] -4.05% | [2] -4.45% | [3] 7.6% | [4] -24.5% | [5] -1.25% | [6] 8.45%

O=C(O)C(=O)Cc1cccc(Cl)c1[N+](=O)[O-]
inactive: [1] 2.15% | [2] 5.25% | [3] 13.4% | [4] -10.6% | [5] -4.75% | [6] 15%

CN(C)Cc1c[nH]c2nc[nH]c(=O)c12
inactive: [1] -1.3% | [2] -31.4% | [3] -31.4% | [4] 6% | [5] -9.5% | [6] -16.4%

O=[N+]([O-])c1cccc(S(=O)(=O)O)c1 (tested in a mixture with another compound)
inactive: [1] 15.3% | [2] -3.65% | [3] -0.1% | [4] -33.6% | [5] -2.2% | [6] -4.95%

Cc1ccc(CCC=O)cc1
inactive: [1] 30.6% | [2] -4.1% | [3] 17.4% | [4] -37.9% | [5] -8.5% | [6] 29.4%

CC1=C(C(=O)Nc2cc(C)ccn2)CCO1
inactive: [1] 4.55% | [2] -11.4% | [3] -7.2% | [4] -33% | [5] 11.7% | [6] 15%

Cc1ccc(C(=O)Cc2nc3c([nH]c2=O)c(C)nn3-c2ccccc2)c(C)c1
inactive: [1] 2.6% | [2] -27.5% | [3] 2.55% | [4] 12.7% | [5] -0.85% | [6] 4.7%

COC(=O)C(Cc1nc2ccc(Cl)cc2[nH]c1=O)/C(=N/O)C(=O)Nc1cccc(Cl)c1C (stereo unspecified)
inactive: [1] 22.6% | [2] 0.95% | [3] 0.85% | [4] -40.9% | [5] 0.3% | [6] -4.55%

CCOC(=O)/C=C1/Nc2cc(F)c(F)cc2NC1=O
inactive: [1] -36.1% | [2] 14.1% | [3] 16% | [4] 13.8% | [5] 14.6% | [6] -56%

O=C(O)CN1C(=O)c2ccc([N+](=O)[O-])cc2C1=O
inactive: [1] -3.65% | [2] -0.2% | [3] 2.3% | [4] -8.2% | [5] -16.5% | [6] 4.25%

O=C1OC(=O)c2c1ccc1ccccc21
inactive: [1] -6% | [2] -21.6% | [3] 6.8% | [4] -8.35% | [5] 0.95% | [6] 14.8%

NC(CC1C=CC=CC1)C(=O)O (stereo unspecified)
inactive: [1] 0.6% | [2] 3.15% | [3] 8.35% | [4] -6% | [5] -4.05% | [6] -4.85%

O=C(NC(CSC(=O)OCc1ccccc1)C(=O)Oc1ccc([N+](=O)[O-])cc1)OCc1ccccc1 (stereo unspecified)
inactive: [1] 16.3% | [2] -7.4% | [3] 3.45% | [4] -23.8% | [5] -0.45% | [6] 2.4%

O=c1c(O)c(-c2ccccc2)oc2cc(O)cc(O)c12
inactive: [1] 24.5% | [2] 4.4% | [3] 40.9% | [4] 25.8% | [5] 27.4% | [6] 28.7%

CC(Br)CNC(=O)c1ccc([N+](=O)[O-])cc1 (stereo unspecified)
inactive: [1] -0.65% | [2] 17.3% | [3] 3.6% | [4] -4.35% | [5] 9.75% | [6] 13.3%

O=S1(=O)C=Cc2ccccc2CC1
inactive: [1] -4.15% | [2] -12.2% | [3] -22.4% | [4] -10.8% | [5] 0.9% | [6] -27.8%

CC(C)CC(N)C(=O)NC(C(=O)O)c1ccc(O)cc1 (stereo unspecified) (H-Leu-[Hpg]-OH; configuration not given here)
inactive: [1] -5.3% | [2] -10.1% | [3] 3.4% | [4] -20.4% | [5] 2.7% | [6] 15.8%

C[N+]1(CCc2ccccc2)CCOCC1
inactive: [1] -13.6% | [2] 3.9% | [3] 0.8% | [4] -38% | [5] 1.5% | [6] 2.8%

CCc1cccc(C(C)CC)c1N=C(NC(=O)c1ccccc1C(=O)NC(=Nc1c(CC)cccc1C(C)CC)SC)SC (stereo unspecified)
inactive: [1] -0.7% | [2] -3.15% | [3] 5.3% | [4] 6.3% | [5] 15.1% | [6] -5.15%

CCCC(C)NC(=O)c1ccc(OCC)cc1 (stereo unspecified)
inactive: [1] -12.6% | [2] -3% | [3] -4.95% | [4] -44% | [5] -12.3% | [6] -3.85%

CCOC(=O)N1C2C=C(C)C(ON2C(=O)c2ccccc2)C2C(C)C(=O)N21 (stereo unspecified)
inactive: [1] -3.8% | [2] -10.7% | [3] -5.8% | [4] 18.1% | [5] -17.5% | [6] -13.4%

N#CC1(c2ccc(Cl)cc2)CCC1
inactive: [1] 11.7% | [2] 6.15% | [3] 19.8% | [4] 19.9% | [5] 27.5% | [6] 8.6%

Cc1nc(-c2ccc([N+](=O)[O-])cc2)cn2c1nc1ccccc12
inactive: [1] -26.9% | [2] -33% | [3] -34.1% | [4] -67.6% | [5] -4.25% | [6] -17.8%

CCOC(=O)c1ccc(Nc2nc3ccccc3nc2C(=O)OCC)cc1
inactive: [1] -31.8% | [2] -39.1% | [3] -4.95% | [4] -3.7% | [5] 18.4% | [6] -26.9%

C(=C(c1ccccc1)c1ccccc1)N1CCOCC1
inactive: [1] -2.3% | [2] -5.5% | [3] 4.7% | [4] -52% | [5] -20.1% | [6] 1.2%

CCCCCCCCCCCCCCCCCCNC(=S)/N=C\C(C(=O)Nc1ccccc1C)=C(/C)O
inactive: [1] -9.8% | [2] -11.8% | [3] 5.85% | [4] 0.55% | [5] -21.4% | [6] -5.65%

Cc1ccccc1C(OCCN(C)C)c1ccccc1 (stereo unspecified)
inactive: [1] -46.2% | [2] -44.8% | [3] -44% | [4] -6.65% | [5] -39% | [6] -28.1%

O=C(O)c1ccc(F)cc1F
inactive: [1] 6.25% | [2] -15.9% | [3] 11.3% | [4] -32.7% | [5] -3.75% | [6] 2.85%

CCCCNC(=O)NC/C(Br)=C/Br
inactive: [1] 1.75% | [2] 5.15% | [3] 1.4% | [4] -3.75% | [5] 1.85% | [6] -5.2%

O=C(O)c1ccccc1NC(=O)C1CCCCC1
inactive: [1] 10.1% | [2] 6.8% | [3] 16.3% | [4] 0.85% | [5] -6.55% | [6] 14.5%

Cn1c(N)c(N=Cc2ccc(Cl)cc2)c(=O)n(C)c1=O
inactive: [1] -9.2% | [2] 2.35% | [3] -5.5% | [4] -16.5% | [5] -7.75% | [6] -7.4%

COc1cccc(C(=O)C(CCC#N)c2ccccc2)c1 (stereo unspecified)
inactive: [1] 24.8% | [2] 18.5% | [3] 31.4% | [4] 20.9% | [5] 42.8% | [6] 9.75%

Clc1ccccc1NCSC1=NCCS1
inactive: [1] 5.95% | [2] -15.8% | [3] 3.9% | [4] -19.6% | [5] -3.85% | [6] 20.8%

Cc1c2cnccc2c(C)c2c1c1ccccc1n2CCNCc1ccccc1
inactive: [2] 50.4% | [4] -7.75% | [5] 1.15% | [6] 66.7%
active: [1] 98.2% | [3] 92.7%
